Shown are actives, neighbours in structure and some others; about 0.42% of the full set was active somewhere.
CatS inh = inhibitors of human cathepsin S, biochemical, compound mixtures; P25774; recombinant cathepsin S, AMC dipeptide fluorescence, pooled mixtures; inhibition, %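 (tested at 5 µM per compound within 10-compound mixtures)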; hit rate 0.06% among 62,000; AID 501, 2006; in the data active means inhibition above about 32%, passing the limit was not always enough;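 further: 0% = enzyme without compound and 100% = blank without enzyme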
CatB mixtures = cathepsin B inhibitors from pooled compounds, primary screen, biochemical, compound mixtures, AMC fluorescence; P07858; Purified cathepsin B, AMC dipeptide fluorescence; inhibition, %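 (ten-compound pools at 5 µM per compound and 50 µM total)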; hit rate 0.06% among 62,000; in the data active means inhibition above about 22%, passing the limit was not always enough;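 further: 0% = enzyme without compound and 100% = no enzyme blank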
CatB block = human cathepsin B inhibitors, primary screen, biochemical, fluorogenic substrate; P07858; purified cathepsin B, fluorescence; inhibition, %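 (tested at 10 µM)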; hit rate 0.1% among 63,000; in the data active means inhibition above about 21%;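 further: 0% = enzyme with no compound and 100% = no enzyme blank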
CatL inh = inhibitors of human cathepsin L, biochemical | Procathepsin L (Homo sapiens), P07711 | purified cathepsin L, fluorogenic substrate, fluorescence | inhibition, %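 (tested at 10 µM)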 | hit rate 0.17% among 58,000; in the data active means inhibition above about 45%;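 further: 0% = enzyme with no compound and 100% = no enzyme blank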
Target sequence (P07711 114-288 limits assumed): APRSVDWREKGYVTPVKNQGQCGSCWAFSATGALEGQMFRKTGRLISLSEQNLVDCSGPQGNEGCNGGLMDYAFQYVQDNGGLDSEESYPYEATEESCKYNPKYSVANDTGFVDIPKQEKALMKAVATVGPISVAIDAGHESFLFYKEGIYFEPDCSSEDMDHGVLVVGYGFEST
Target sequence (P07711 292-333 limits assumed): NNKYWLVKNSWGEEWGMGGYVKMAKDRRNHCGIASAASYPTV
WNV protease inh = inhibitors of WNV NS2B-NS3 protease, primary screen, biochemical, fluorogenic substrate. AID 577, 2007. Genome polyprotein (West Nile virus), P06935. fluorogenic substrate Ex360/Em465; stronger effect = lower value. hit rate 0.18% among 65,000. z-score (concentration not given with the values); in the data active means z-score below about -3
* hit, by the source's call; . = no result given.

SMILES	CatS inh	CatB mixtures	CatB block	CatL inh	WNV protease inh
Cc1sc2nc(C(C)Nc3ccccc3N3CCOCC3)[nH]c(=O)c2c1C (configuration not stated)	-8	0	3	-12	-0.54
CN(C)CCNc1nc2c(c(=O)[nH]c(=O)n2C)n1CC(O)COc1ccc(Cl)cc1 (configuration not stated)	1	-1	7	47*	-1.1
O=C(CCCc1cccs1)Nc1nc2c(s1)CCCC2	7	7	-2	48*	-0.21
COc1ccc(S(=O)(=O)n2nc(OC(=O)c3ccc(C)cc3)cc2N)cc1	-5	32*	49*	-3	-0.72
Cc1ccc(N(CC(=O)NC2CCC(C)CC2)S(=O)(=O)c2cccnc2)cc1 (configuration not stated)	4	34	7	72*	2.1
CCOC(=O)Cc1csc(NS(=O)(=O)c2ccc3c4c(cccc24)C(=O)N3CC)n1	55*	-1	5	2	-0.34
CC(C)NC(=O)Cn1c(SCC(=O)N2CCCCCC2)nc2ccccc21	2	5	-3	0	-1.8
Fc1ccc(CN2CCCCCCC2)cc1F	5	1	2	-3	-0.24
CCS(=O)(=O)N1Cc2ccccc2CC1C(=O)N1CCN(c2cccc(C)c2C)CC1 (configuration not stated)	-5	2	0	7	-3.1*
N#Cc1ccsc1NC(=O)c1cnccn1	4	1	66*	24	-0.49
Nc1nonc1-c1nc2ccccc2n1CC(=O)N1CCCCC1	40	86*	81*	66*	0.43
COc1ccccc1N=Cc1nc(-c2ccccc2)oc1OC(C)=O	15	33*	41*	16	-0.07
Cc1csc2nc(CNC(=O)C3CC=CCC3C(=O)O)cn12 (configuration not stated)	11	0	1	3	-4.3*
O=C(NCc1ccc(F)cc1)C1CCC(=O)N1CCc1ccccc1 (configuration not stated)	-1	-3	42*	11	2.4
CN(CCNC(=O)c1cc2c(=O)n(C)c3ccccc3c2n1C)Cc1ccccc1	72*	1	4	.	-0.65
CCN(CC)CC(=O)Nc1cc(C)c2c(=O)oc3ccccc3c2n1	-3	-4	-4	.	1.1
O=C(CCS(=O)(=O)Cc1ccccc1)Nc1nc2c(s1)CCCC2	5	5	6	.	-0.82
CCN(CC)CCNc1nc2c(c(=O)[nH]c(=O)n2C)n1CC(O)COc1ccc(Cl)cc1Cl (configuration not stated)	-2	2	1	19	-0.98
CCN1C(=O)c2cccc3c(S(=O)(=O)Nc4c(C)n(C)n(-c5ccccc5)c4=O)ccc1c23	-6	6	3	-1	-0.95
O=C(Nc1ccccc1-c1ccccc1)c1cnccn1	13	5	7	0	-0.42
O=C(O)c1ccc(CSCc2c(F)cccc2Cl)o1	-3	6	4	-7	-0.87

Assay outcomes from PubChem BioAssay.
